ChEMBL document CHEMBL4513216, “Probing the Open Global Health Chemical Diversity Library for Multistage-Active Starting Points for Next-Generation Antimalarials” (ACS Infect Dis, 2020)
About 8,600 (12%) of roughly 69,000 compounds showed an effect of 50% or more. This excerpt belongs to a sample that is enriched for strong results.

Each molecule was assayed on Plasmodium berghei (assay: Screen against P. berghei liver stage (PbLuc), transformed with Luciferase, at 10uM). Settings: tested at 10 uM.
Assay type: functional, HepG2

SMILES | INHIBITION [%]
O=C(NCc1nc(NC2CCCC2)c2cc(Cl)ccc2n1)c1ccoc1 | 89
CSCC[C@@H](CO)Nc1ccc(-c2nc(C3CC3)no2)cn1 | 54.4
O=C(Cn1c(=O)n(Cc2ccco2)c2ncccc21)Nc1ccccn1 | 45.5
Cc1ccc(CC2COCCN(Cc3ccccc3)C2)nc1 (configuration not stated) | 35
CN(C)C(=O)CN1C(=O)CCC12CCN(Cc1ccsc1)CC2 | 17.4
CCC(C)(N)c1nc(=O)c(C)c(C)[nH]1 (configuration not stated) | 43.6
Cc1occc1C(=O)N1CCC2(CC1)C(c1cnn(C)c1)CC(=O)N2C (configuration not stated) | 31.3
CN(C)CCN1CCOCC2(CCCN(C(=O)c3cccc(O)c3)C2)C1 (configuration not stated) | 4.61
Cc1cc(C(=O)NS(=O)(=O)Cc2ccon2)c(C)n1C(C)C | 56.1
Cc1ccccc1CN(C)C(=O)CCc1nc(-c2nnc[nH]2)no1 | 13.7
Cc1nonc1C(=O)N1CCCC(c2ncncc2-c2ccncc2)C1 (configuration not stated) | 42.1
Cc1noc(C2CCN(C(=O)Nc3ccc(N(C)C)nc3)CC2)n1 | 24.95
CN(C)CCN1CCOCC12CCN(C(=O)C1CC1)CC2 | 6.55
Cc1csc(Nc2cc(C3CN(C(C)C)C3)nc(C)n2)n1 | 37.8
CCNC(=O)[C@@H]1C[C@@H](NC(=O)c2cc(C)on2)CN1Cc1ccccn1 | 54.8
O=C([C@H]1C[C@@H]2[C@@H](C1)OCCN2CC1CC1)N1CCCC1 | 5.36
O=C(NCCN1CCOCC1)c1nc(-c2ccc3[nH]ccc3c2)no1 | -50.8
O=C(c1ccco1)N1CCCC2(CN(Cc3ccsc3)CCO2)C1 (configuration not stated) | 76.5
Cc1ccc(S(=O)(=O)N2CCOCC2C#N)c(F)c1 (configuration not stated) | -26.1

SMILES | INHIBITION [%]
CN1N=C(C(=O)N(Cc2ccco2)C2CCCC2)CCC1=O | 46.1
NC(=O)CN(CC1CCOC1)C1CC1 (configuration not stated) | 9.16
CCc1cnc(N2C[C@@H]3C[C@H](C(=O)N4CCOCC4)[C@H](C2)O3)nc1 | 28.5
CCN1CCN(C)C2(CCN(C(=O)CC(F)(F)F)CC2)C1=O | 71.3
O=C(NCc1ccccc1F)NCC(O)c1cccc(F)c1 (configuration not stated) | -24.3
C[C@H]1C[C@H]2CN(S(=O)(=O)c3ccc(F)cc3)CC[C@H]2O1 | -7.28
Cc1ccc(C2CCCN2S(=O)(=O)N(C)Cc2nccn2C)o1 (configuration not stated) | 40.8
Cc1nc(C)n(C2CCCN(C(=O)CCc3cn(C)nc3C)C2)n1 (configuration not stated) | 21.5
CCS(=O)(=O)c1ccc(N2CCC(NC(=O)c3cnn(C)c3)CC2)cc1 | 43.4
CN1CCOC(CNCc2csc(C3CCCC3)n2)C1 (configuration not stated) | 45.1
O=C(NCC1CC2(CO1)CN(Cc1cccs1)C2)C1CCC1 (configuration not stated) | 27.6
COCC1CCN(c2ccnc3ccsc23)C1 (configuration not stated) | 79.5
CN1C[C@H]2CC[C@@H](CC1=O)N2C(=O)c1cc2ccccc2[nH]c1=O | -7.53
CC(C)c1cc(N2CCC(CCC(=O)NC3CC3)CC2)n2nccc2n1 | 33.5
CCOC1CCN(C(=O)NCCc2ccn(-c3ccccc3)n2)CC1 | -10.1
COc1nc2c(cc1C(=O)NCc1noc(Cc3cccs3)n1)CCC2 | 24.7
CC(=O)N1CCCC2(C1)CN(c1ncc(C)cn1)CCO2 (configuration not stated) | -5.63
CSCC[C@H](N)C(=O)NCc1cc2n(n1)CCCN(C(=O)N(C)C)C2 | 3.19
O=C(NCC1CCC(c2ccnc3ncnn23)CC1)c1ccccn1 (configuration not stated) | -24.4

SMILES | INHIBITION [%]
COc1cccc(S(=O)(=O)CCN2CCCCC2)c1 | -11.1
Cc1nc(C)c(CCN2CCC(Oc3ccccc3F)CC2)s1 | 86.4
COc1ccnc(NC2CCN(CC(=O)N3CCCC3)CC2)n1 | 11.6
Cn1nc(C(=O)N2CCOCC2)cc1C(=O)Nc1c(Cl)cccc1Cl | 51.6
CCC(Cn1ccc2[nH]c(=O)c(C#N)cc2c1=O)OC (configuration not stated) | 3.82
CC(C)=CCN1CCc2onc(-c3ccc(F)c(F)c3)c2C1 | 5.78
COC(=O)CC1c2cccnc2C(=O)N1Cc1ccccc1 (configuration not stated) | 36.6
Cc1cc(C)c(C(=O)N2CCOC(CCN(C)C)C2)o1 (configuration not stated) | -5.12
Cn1nc2c(cc1=O)CN(Cc1nc(-c3cccs3)no1)CC2 | 26.1
CC(C)NC(=O)N1CCN(C(=O)NC(C)C)CC2(CNC(=O)C2)C1 | -2.17
O=C1COC2(CCN(Cc3cccs3)CC2)CN1c1ccsc1 | 21.1
CCn1c(C)nnc1SCCNc1nc(C)ncc1S(C)(=O)=O | -22.4
Cc1ccc2c(c1)C(NC(=O)N(C)C)CC21CCN(C)CC1 (configuration not stated) | -24.1
COC(=O)c1sc2cccc(F)c2c1CNC(=O)C1CC1 | 34.6
O=C(c1ccc2c(c1)[nH]c(=O)n2C1CCCC1)N1CCC1 | 21.1
Cc1cc(F)ccc1NC(=O)NCC(C)N1CCOCC1 (configuration not stated) | 39
Cn1cccc1C(=O)N1CCC2(CCCN(CC3CCC3)C2=O)C1 (configuration not stated) | 53.6
CC(C)(C)c1nc(CN2CCCC(Cn3cncn3)C2)cs1 (configuration not stated) | 61.7
CC(=O)N1CCC2(CC1)CN(C(=O)c1cccnc1)c1ccc(F)cc12 | 34.9
